Reference: PubChem BioAssay (Tox21)
Results filed as inconclusive are left out. The source made the active and inactive calls. Unless noted, calls come from the whole dose curve.

Legend:
[1] = Nuclear factor erythroid 2-related factor 2/antioxidant responsive element (Nrf2/ARE) small molecule agonists: qHTS cell viability counter screen in human keratinocytes (AID 1919968; active = well fitted curve in the direction sought with a large enough effect in the repeat runs; an effect the other way counts as inactive or inconclusive; note: nearly all actives have a fitted effect of over 55% in size)
Procedure, shortened: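 Fluorescence read-out from CellTiter-Fluor after 1 h at 37 C. Wells held HaCaT-derived ARE-luciferase reporter cells (1,500/well) treated 23 h with DMSO-dissolved compounds. Run in the same wells as the luciferase agonist read.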

[2] = Nuclear factor erythroid 2-related factor 2/antioxidant responsive element (Nrf2/ARE) small molecule agonists: luciferase reporter gene qHTS assay in human keratinocytes (AID 1919969); note: nearly all actives have a fitted effect of over 35% in size
[3] = biological target: Gonadotropin-releasing hormone receptor (Homo sapiens) (UniProt P30968); experiment: Human gonadotropin-releasing hormone receptor (GnRHR) small molecule agonists, calcium flux assay in GnRHR-HEK293 cells (AID 1920063); note: nearly all actives have a fitted effect of over 35% in size
Procedure, shortened: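 Calcium-dye fluorescence, Ex/Em=480/540, recorded every 1 sec over 3 min after compound addition to GnRHR-HEK293 cells. Cells had been seeded 18 hours earlier and dye-loaded for 1 hour at 37 C. Fifteen concentrations, triplicates.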

[4] = biological target: KiSS-1 receptor (Homo sapiens) (UniProt Q969F8); experiment: Human kisspeptin (KISS1R) small molecule agonists, calcium flux assay in KISS1R-HEK293 cells (AID 1920064; active = well fitted curve in the direction sought with a large enough effect in the repeat runs; an effect the other way counts as inactive or inconclusive)
Procedure, shortened: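 Calcium flux read-out: kinetic fluorescence at Ex/Em=480/540, 1 s intervals over 3 min, after pin-tool compound addition to dye-loaded KISS1R-HEK293 cells. Fifteen concentrations, triplicates.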

[5] = G protein-coupled receptor (GPCR) small molecule agonists, calcium flux assay: HEK293 wild type cell line counter screen (AID 1920065)
Procedure, shortened: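 Agonist mode; 18 h seeding at 37 C, 1 h dye load at 37 C; compounds pinned from DMSO, ATP as positive control; kinetic fluorescence 480/540 nm, 3 min, 1 s reads; 15 concentrations, triplicate.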

[6] = p53 small molecule agonists, cell-based qHTS assay with human liver microsomes (AID 1963577);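 note: p53 response element beta-lactamase reporter cells with liver microsomes plus NADPH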
Procedure, shortened: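 In this qHTS, p53 response-element beta-lactamase cells receive test compound together with a microsome/NADPH activating system (0.5 mg/mL final each) and are incubated 16 h at 37 C before LiveBLAzer fluorescence detection.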

[7] = p53 small molecule agonists, cell-based qHTS assay with rat liver microsomes (AID 1963578)
Procedure, shortened: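 Agonist mode in p53RE-bla reporter cells, with compounds co-incubated 16 h at 37 C alongside 0.5 mg/mL rat liver microsomes and 0.5 mg/mL NADPH (final), followed by a 2 h LiveBLAzer detection step.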

[8] = p53 small molecule agonists, cell-based qHTS assay with human liver microsomes: qHTS cell viability counter screen (AID 1963579); note: nearly all actives have a fitted effect of over 45% in size
Procedure, shortened: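 Metabolically activated exposure: compounds, human liver microsomes and NADPH (0.5 mg/mL final apiece) were added to p53RE-bla cells seeded 5 h earlier, left 16 h at 37 C, and then assessed for viability by CellTiter-Glo luminescence.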

[9] = p53 small molecule agonists, cell-based qHTS assay with rat liver microsomes: qHTS cell viability counter screen (AID 1963580); note: nearly all actives have a fitted effect of over 45% in size
Procedure, shortened: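 Cytotoxicity counter screen: intracellular ATP read by CellTiter-Glo luminescence in the p53 reporter wells. HCT-116 p53RE-bla cells were treated for 16 h at 37 C alongside rat liver microsomes and NADPH, each 0.5 mg/mL final.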

[10] = p53 small molecule agonists, cell-based qHTS assay (AID 1963582; active = well fitted activation curve with a large enough effect in the signal ratio in the repeat runs, not every such curve was filed as active; the % refers to the signal ratio)
Procedure, shortened: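 Fluorescence intensity read-out of a beta-lactamase reporter under a p53 response element. Cells were exposed to DMSO-dissolved compounds for 16 h at 37 C, then developed with FRET substrate for 2 h at RT.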

[11] = biological target: 5-hydroxytryptamine receptor 2A (Homo sapiens) (UniProt P28223); experiment: 5-hydroxytryptamine receptor 2A (HTR2A) small molecule antagonists, cell-based qHTS assay (AID 1963586); note: nearly all actives have a fitted effect of over 45% in size
Procedure, shortened: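 CHO cells stably expressing human HTR2A were plated for 18 h at 37 C, then loaded with calcium dye for 1 h. Compounds were preincubated 5 min at room temperature before DOI (4 nM solution) was added. Kinetic fluorescence was read for 3 min.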

[12] = biological target: Muscarinic acetylcholine receptor M1 (Homo sapiens) (UniProt P11229); experiment: Cholinergic receptor muscarinic 1 (CHRM1) small molecule antagonists, cell-based qHTS assay (AID 1963588); note: nearly all actives have a fitted effect of over 40% in size
Procedure, shortened: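 Compounds were tested at 15 concentrations in three independent runs. Dye-loaded CHRM1-CHO cells were exposed 5 min at room temperature before stimulation by acetylcholine added at 50nM. Intracellular calcium was read kinetically on FDSS for 3 min.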

[13] = biological target: Muscarinic acetylcholine receptor M1 (Homo sapiens) (UniProt P11229); experiment: Cholinergic receptor muscarinic 1 (CHRM1) small molecule agonists, cell-based qHTS assay (AID 1963589); note: nearly all actives have a fitted effect of over 35% in size
Procedure, shortened: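 Calcium flux read-out: kinetic fluorescence at 1 sec intervals after pin-tool compound addition to dye-loaded CHRM1-CHO cells (human M1). Agonist mode; 15 concentrations tested in triplicate independent runs.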

[14] = cAMP Responsive Elements (CRE) small molecule agonists, cell-based qHTS assay (AID 1963590)
Procedure, shortened: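 Beta-lactamase reporter readout: LiveBLAzer B/G FRET substrate, 2 h at room temperature, added after 3 h compound treatment of CRE-bla HEK 293T cells at 37 C/5% CO2.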

[15] = biological target: Beta-2 adrenergic receptor (Homo sapiens) (UniProt P07550); experiment: Adrenergic beta2 receptor (ADRB2) small molecule antagonists, cell-based qHTS assay (AID 1963592); note: series mostly up to about 92 µM; nearly all actives have a fitted effect of over 50% in size
Procedure, shortened: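 Assay format: CHO-ADRB2 cells, 18-20hr seeding at 37C/5% CO2, then compound plus 1nM isoproterenol agonist mix for 0.5hr RT. Homogeneous time-resolved fluorescence cAMP detection after 1hr, expressed as 665/615 nm ratio.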

[16] = biological target: D(2) dopamine receptor (Homo sapiens) (UniProt P14416); experiment: Dopamine D2 receptor (DRD2) small molecule agonists, cell-based qHTS assay (AID 1963594); note: nearly all actives have a fitted effect of over 35% in size
Procedure, shortened: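 cAMP accumulation in DRD2-HEK293 cells measured by HTRF after 1 h detection; compounds added 10 min before NKH477 (200nM […]) forskolin-analogue stimulation, 30 min at room temperature, with Ro20-1724 present at 0.1 mM final.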

[17] = biological target: D(2) dopamine receptor (Homo sapiens) (UniProt P14416); experiment: Dopamine D2 receptor (DRD2) small molecule antagonists, cell-based qHTS assay (AID 1963595; active = well fitted inhibition curve with a large enough effect in the signal ratio in the repeat runs, with a control signal flat; the % refers to the signal ratio; note: potency is the fitted concentration of half-maximal effect)
Procedure, shortened: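 Cells were plated and grown for 24 h at 37 °C. Ro20-1724 (0.1 mM final) went in first, then compound for 10 min. NKH477 (200 nM) with quinpirole (12 nM) followed for 30 min at RT, then HTRF detection reagents for 1 h.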

[18] = biological target: 5-hydroxytryptamine receptor 2A (Homo sapiens) (UniProt P28223); experiment: 5-hydroxytryptamine receptor 2A (HTR2A) small molecule agonists, cell-based qHTS assay (AID 1963587); note: nearly all actives have a fitted effect of over 30% in size
Procedure, shortened: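 Kinetic calcium-flux fluorescence (2 min, 1 sec intervals) after compound addition in agonist mode. HTR2A-CHO cells were cultured 18 h, then dye-loaded 1 h at 37 C.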

[19] = cAMP Responsive Elements (CRE) small molecule antagonists, cell-based qHTS assay (AID 1963591; active = well fitted inhibition curve with a large enough effect in the signal ratio in the repeat runs, not every such curve was filed as active; the % refers to the signal ratio)
Procedure, shortened: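 HEK293T CRE-bla; 18 h preincubation; compound pin-transfer; NKH477 0.25 uM final, 3 h, 37 C; LiveBLAzer FRET substrate 2 h RT.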

[20] = biological target: Beta-2 adrenergic receptor (Homo sapiens) (UniProt P07550); experiment: Adrenergic beta2 receptor (ADRB2) small molecule agonists, cell-based qHTS assay (AID 1963593);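 note: CHO cells stably overexpressing human ADRB2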
Procedure, shortened: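 CHO cells stably over-expressing ADRB2 were plated overnight at 37C, then dosed with compounds plus a stimulation mix containing 100uM IBMX and 25uM Ro-20-1724 for 0.5hr at room temperature. cAMP was measured by HTRF competition, 1hr.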

Measured: Potency

Chain of Beta-2 adrenergic receptor (Homo sapiens) (P07550 whole entry, looked up): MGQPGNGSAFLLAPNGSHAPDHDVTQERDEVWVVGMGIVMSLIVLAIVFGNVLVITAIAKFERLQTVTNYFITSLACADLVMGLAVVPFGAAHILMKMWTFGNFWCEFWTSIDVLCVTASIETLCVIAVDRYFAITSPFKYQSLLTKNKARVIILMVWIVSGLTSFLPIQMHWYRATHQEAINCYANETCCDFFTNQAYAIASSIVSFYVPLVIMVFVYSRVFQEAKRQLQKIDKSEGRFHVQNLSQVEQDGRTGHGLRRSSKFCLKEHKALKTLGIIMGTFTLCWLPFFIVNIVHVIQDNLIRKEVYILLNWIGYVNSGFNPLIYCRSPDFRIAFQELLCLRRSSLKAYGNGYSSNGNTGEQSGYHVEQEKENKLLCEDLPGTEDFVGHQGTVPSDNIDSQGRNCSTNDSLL
Chain of 5-hydroxytryptamine receptor 2A (Homo sapiens) (P28223 whole entry, looked up): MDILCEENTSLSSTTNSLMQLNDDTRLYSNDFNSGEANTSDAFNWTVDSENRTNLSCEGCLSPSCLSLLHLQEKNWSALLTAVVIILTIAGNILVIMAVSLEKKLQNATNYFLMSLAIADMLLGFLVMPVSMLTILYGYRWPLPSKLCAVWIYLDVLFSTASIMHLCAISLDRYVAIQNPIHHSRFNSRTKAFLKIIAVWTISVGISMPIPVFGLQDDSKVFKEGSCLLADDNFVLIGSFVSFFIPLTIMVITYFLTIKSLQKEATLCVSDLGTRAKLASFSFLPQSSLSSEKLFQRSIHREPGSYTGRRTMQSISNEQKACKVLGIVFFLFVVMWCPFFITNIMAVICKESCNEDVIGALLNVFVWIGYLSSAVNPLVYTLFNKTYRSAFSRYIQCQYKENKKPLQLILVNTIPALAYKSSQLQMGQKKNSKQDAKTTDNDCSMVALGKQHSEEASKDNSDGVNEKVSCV
Chain of Gonadotropin-releasing hormone receptor (Homo sapiens) (P30968 whole entry, looked up): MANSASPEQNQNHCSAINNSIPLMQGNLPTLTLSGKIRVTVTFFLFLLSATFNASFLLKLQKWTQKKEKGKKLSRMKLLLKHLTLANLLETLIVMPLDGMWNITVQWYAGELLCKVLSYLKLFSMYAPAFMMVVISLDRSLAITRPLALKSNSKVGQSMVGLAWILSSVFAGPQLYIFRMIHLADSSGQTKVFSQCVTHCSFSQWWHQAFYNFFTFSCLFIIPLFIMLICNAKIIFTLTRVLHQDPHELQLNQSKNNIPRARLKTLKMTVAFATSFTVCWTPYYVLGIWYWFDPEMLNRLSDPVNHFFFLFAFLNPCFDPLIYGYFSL
Chain of Muscarinic acetylcholine receptor M1 (Homo sapiens) (P11229 whole entry, looked up): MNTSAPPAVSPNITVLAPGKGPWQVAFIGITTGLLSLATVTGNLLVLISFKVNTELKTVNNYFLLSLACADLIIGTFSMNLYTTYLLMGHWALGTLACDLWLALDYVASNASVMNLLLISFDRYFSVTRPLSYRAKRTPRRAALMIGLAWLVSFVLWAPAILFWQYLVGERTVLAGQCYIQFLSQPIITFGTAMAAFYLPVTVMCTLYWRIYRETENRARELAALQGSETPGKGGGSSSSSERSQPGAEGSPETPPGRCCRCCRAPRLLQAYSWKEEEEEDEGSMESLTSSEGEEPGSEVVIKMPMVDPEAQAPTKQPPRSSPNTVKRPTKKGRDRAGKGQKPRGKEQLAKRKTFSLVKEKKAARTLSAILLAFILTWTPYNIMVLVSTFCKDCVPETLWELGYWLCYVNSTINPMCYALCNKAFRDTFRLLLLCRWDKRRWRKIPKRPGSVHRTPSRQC
Chain of KiSS-1 receptor (Homo sapiens) (Q969F8 whole entry, looked up): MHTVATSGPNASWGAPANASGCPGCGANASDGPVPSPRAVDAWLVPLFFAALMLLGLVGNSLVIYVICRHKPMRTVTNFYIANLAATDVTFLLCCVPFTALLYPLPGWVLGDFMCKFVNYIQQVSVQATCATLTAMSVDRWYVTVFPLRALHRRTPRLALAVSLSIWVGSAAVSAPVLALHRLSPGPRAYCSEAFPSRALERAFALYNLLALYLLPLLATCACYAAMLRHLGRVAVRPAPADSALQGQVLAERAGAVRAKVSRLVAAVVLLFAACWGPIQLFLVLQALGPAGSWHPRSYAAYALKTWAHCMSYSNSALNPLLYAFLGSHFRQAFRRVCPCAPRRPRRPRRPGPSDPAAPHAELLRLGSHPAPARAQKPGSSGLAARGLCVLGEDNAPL
Chain of D(2) dopamine receptor (Homo sapiens) (P14416 whole entry, looked up): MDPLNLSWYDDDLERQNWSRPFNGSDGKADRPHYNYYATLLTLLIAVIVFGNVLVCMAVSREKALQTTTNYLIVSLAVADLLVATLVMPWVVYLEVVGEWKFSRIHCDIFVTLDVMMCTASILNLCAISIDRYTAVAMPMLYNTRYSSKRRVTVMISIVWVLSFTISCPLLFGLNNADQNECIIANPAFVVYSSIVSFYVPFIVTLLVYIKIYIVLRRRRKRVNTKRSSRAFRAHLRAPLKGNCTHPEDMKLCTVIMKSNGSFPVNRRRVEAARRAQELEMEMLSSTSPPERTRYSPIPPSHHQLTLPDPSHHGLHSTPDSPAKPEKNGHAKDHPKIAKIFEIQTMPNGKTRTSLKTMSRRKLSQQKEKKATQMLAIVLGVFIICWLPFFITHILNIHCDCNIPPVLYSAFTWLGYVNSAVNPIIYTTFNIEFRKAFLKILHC

CCCCCCCCCCCC(=O)N(CC)CC
inactive: [1] | [2] | [3] | [4] | [5] | [6] | [7] | [8] | [9] | [10] | [11] | [12] | [13] | [14] | [15] | [16] | [17]

CC[N+](CC)(CCNC(=O)C(=O)NCC[N+](CC)(CC)Cc1ccccc1Cl)Cc1ccccc1Cl
inactive: [1] | [2] | [3] | [4] | [5] | [6] | [7] | [8] | [9] | [10] | [11] | [18] | [13] | [14] | [19] | [16] | [17]

CCn1c2ccccc2c2cc([N+](=O)[O-])ccc21
inactive: [1] | [2] | [3] | [4] | [5] | [6] | [7] | [8] | [9] | [10] | [11] | [18] | [12] | [13] | [19] | [15] | [16] | [17]

Cc1cnc(NS(=O)(=O)c2ccc(N)cc2)nc1
inactive: [1] | [2] | [3] | [4] | [5] | [6] | [7] | [8] | [9] | [10] | [11] | [12] | [14] | [19] | [17]

CCOC(=O)C1=NOC(c2ccccc2)(c2ccccc2)C1
inactive: [1] | [2] | [3] | [4] | [5] | [6] | [7] | [8] | [9] | [10] | [11] | [18] | [14] | [15] | [20] | [16] | [17]

NCCOCCOCCN
inactive: [1] | [2] | [3] | [4] | [5] | [6] | [7] | [8] | [9] | [10] | [11] | [18] | [13] | [14] | [19] | [15] | [20] | [16] | [17]

CCN(CC)CCNC(=O)c1cc(Br)c(N)cc1OC
inactive: [1] | [2] | [3] | [4] | [5] | [6] | [7] | [8] | [9] | [10] | [18] | [12] | [13] | [14] | [19] | [15] | [20] | [16]
active: [17] 376 nM

C=CC(=O)OCC1CCCO1 (stereo not given)
inactive: [1] | [2] | [3] | [4] | [5] | [6] | [7] | [8] | [9] | [10] | [11] | [18] | [14] | [19] | [15] | [16] | [17]

Cc1cccc2sc(N)nc12
inactive: [1] | [2] | [3] | [4] | [5] | [6] | [7] | [8] | [9] | [10] | [11] | [18] | [12] | [14] | [19] | [15] | [20] | [16] | [17]

C=CC(=O)OCCOCCOCC
inactive: [1] | [2] | [3] | [4] | [5] | [6] | [7] | [8] | [9] | [10] | [11] | [12] | [13] | [14] | [19] | [15] | [16] | [17]

O=C(O)Cc1cn(-c2ccccc2)nc1-c1ccc(Cl)cc1
inactive: [1] | [2] | [3] | [4] | [5] | [6] | [7] | [8] | [9] | [10] | [11] | [18] | [12] | [13] | [15] | [20] | [16] | [17]

CC=C(Cl)Cl
inactive: [1] | [2] | [3] | [4] | [5] | [6] | [7] | [8] | [9] | [10] | [11] | [18] | [13] | [14] | [19] | [15] | [16] | [17]

N#CCC(=O)NN
inactive: [1] | [2] | [3] | [4] | [5] | [6] | [7] | [8] | [9] | [10] | [18] | [12] | [13] | [14] | [19] | [15] | [20] | [16]
